Compound activity (PubChem)
D2 ag-1: activates the human D2 dopamine receptor; P14416; HEK293 T-REx D2 cells, calcium flux agonist mode; activation, % at 2 µM; 0.53% of 340,000 active; AID 485358;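 active = activation over 3 SD above normal in the single-dose calcium agonist read, cut at about 30% in these data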; also: 0% is about no effect
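HEK293 Trex D2 cells, tetracycline-induced, o/n 30 C 5% CO2; no-wash Ca dye, RT 30–90 min; 10-cycle baseline, 23 nl cpd added, kinetic Ca read 180 s; agonist hits = positive Ca response.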
D2 PAM-1: positive allosteric modulators of human D2 dopamine receptor; P14416; HEK293 T-REx D2, calcium flux, EC20 dopamine potentiation; potentiation, % at 10 µM; 0.34% of 340,000 active;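 active = potentiation over 3 SD above the plate norm, cut at about 30% in these data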; also: 0% is about no effect
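Calcium flux readout, no-wash dye, 1 read/s. Inducible HEK293 Trex D2 line, overnight 30 C. Compound alone 180 s (agonist flags), then EC20 dopamine, another 180 s to score potentiation.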
D2 PAM-2: positive allosteric modulators of human D2 dopamine receptor. P14416. DiscoveRx D2 beta-arrestin cells, luminescence, 90 min; 100% = 57 uM dopamine signal. potentiation, % (concentration not given with the values). 0.23% of 360,000 active; in the data active = potentiation above about 50%; inconclusive = mostly about 30% to 49%
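PathHunter beta-arrestin assay in DiscoveRx D2 cells. Compounds were added with an EC20 of dopamine (50 nM final) for 90 min at 37 deg C. Luminescence was read 1 h after detection reagent, with 57 uM dopamine as the EC100 control.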
D2 ag-2: agonists of human D2 dopamine receptor (beta-arrestin); P14416; DiscoveRx PathHunter D2 beta-arrestin, luminescence, 90 min; 100% = 57 uM dopamine signal; activation, % (no concentration beside the values); 0.084% of 360,000 active; in the data active = activation above about 40%; inconclusive = between about 15% and that limit
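DiscoveRx PathHunter D2 beta-arrestin cells (2,100/well) attached overnight, then compound-stimulated 90 min at 37 C in HBSS/10 mM HEPES/0.1% Tween-20 buffer; beta-galactosidase complementation read by luminescence after 1 h at ambient temperature. Dopamine 57 uM final (EC100) as control.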
D2 antagonist: antagonists of human D2 dopamine receptor | P14416 | HEK293 TREx D2 cells, calcium flux, dopamine EC80 | inhibition, % at 10 µM | 2% of 340,000 active | AID 485344; in the data active = inhibition above about 30%; inactive = below that, where a call was filed; also: 0% is about no effect
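Overnight-induced (tetracycline, 30 C) HEK293 T-REx cells carrying force-coupled D2 receive a no-wash calcium dye, then compound, then EC80 dopamine at 180 s; signals are read kinetically throughout.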
LDHA block: LDHA (human) enzyme inhibition; P00338; activity change, % (values are at about 110 or 230 µM); 0.15% of 480,000 active; purified LDHA, NADH/diaphorase-resazurin fluorescence; active compounds read low; in the data active = activity change below about -30%; inconclusive = mostly about -25% to -30%;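 also: plate controls were DMSO wells for no effect and wells without enzyme for full effect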
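LDH5 2 nM; NADH 0.06 mM, pyruvate 0.2 mM; 200 mM Tris pH 7.4, EDTA, Tween-20; 5 min RT. Detection: diaphorase 0.133 mg/mL + resazurin 37 µM, fluorescence ex540/em590 at 0 and 20 min; normalized to enzyme-free and DMSO wells.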
D3 arrestin ag: D3 receptor agonism confirmed, beta-arrestin readout; 4% of 2,300 active; DiscoveRx D3 beta-arrestin cells, luminescence, 90 min; Potency, µM (highest dose often 76.9 µM), for the others: at the highest dose activation, most hits filed as activators; AID 720506; shares compounds with D2 ag-1;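 also: potency is read from the fitted curve at half-maximal effect; 100% = dopamine control response; nearly all actives have a fitted effect of over 70% in size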
Target sequence (P35462 whole entry, looked up): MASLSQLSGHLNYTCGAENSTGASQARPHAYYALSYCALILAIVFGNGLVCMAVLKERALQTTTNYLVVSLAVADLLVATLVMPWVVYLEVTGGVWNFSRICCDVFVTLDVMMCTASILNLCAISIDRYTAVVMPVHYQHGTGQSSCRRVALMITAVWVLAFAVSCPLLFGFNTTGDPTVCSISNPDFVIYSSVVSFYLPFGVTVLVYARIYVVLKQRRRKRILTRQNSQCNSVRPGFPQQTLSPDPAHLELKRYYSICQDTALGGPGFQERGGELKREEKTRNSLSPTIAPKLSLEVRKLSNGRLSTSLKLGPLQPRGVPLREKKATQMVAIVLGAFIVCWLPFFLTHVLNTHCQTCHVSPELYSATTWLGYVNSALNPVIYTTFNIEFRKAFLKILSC
D2 ag-3: D2 receptor agonism, beta-arrestin counterscreen. shares compounds with D2 ag-1. DiscoveRx PathHunter D2 beta-arrestin, luminescence, 90 min; response scale: percent relative to full dopamine signal. Potency, µM (top dose mostly 76.9 µM), for inactives: at the top dose activation, actives largely listed as activators. 5.9% of 2,300 active. AID 720507; also: potency is read from the fitted curve at half-maximal effect; % of control where 0% means no effect; nearly all actives have a fitted effect of over 70% in size
Numbers without * were called inactive; ? = inconclusive; . = no result given. Rows were chosen to be rich in hits. Some 2.1% of all compounds tested hit in one or more screens of this group. Unless noted, calls follow the shape of the dose curve; as a rule, active = well fitted activation curve with a large enough effect; inconclusive = small, poorly fitted or top-dose-only effect; inactive = flat fitted curve, though single readings scatter.

SMILES	D2 ag-1	D2 PAM-1	D2 PAM-2	D2 ag-2	D2 antagonist	LDHA block	D3 arrestin ag	D2 ag-3
CC(C)(C)C1CCC(OCC(O)CN2CCN(c3ccccn3)CC2)CC1 (stereo not drawn)	62*	-32	20	?	63*	-2	0.63µM*	20µM*
CC(C)C(=O)Nc1ccc2c(c1)nc(CCN1CCN(c3ccccn3)CC1)n2C	67*	-22	-2	?	33*	-6	?	16%
COc1ccc(C[C@H]2CN3C(=NC[C@@H]3Cc3ccc(O)cc3)N2C[C@H](C)NC(=O)CCC2CCCCC2)cc1	-1	-12	-22	-5	-46	0	.	.
COc1ccc(NC(=O)c2c(NC(=O)COc3ccccc3)sc3c2CCC(C(C)(C)C)C3)cc1 (stereo not drawn)	2	13	.	.	.	-8	.	.
Cn1cc(C2Nc3ccccc3C(=O)N2c2ccc(Cl)cc2)c(=O)n(C)c1=O (stereo not drawn)	.	.	.	.	.	19	.	.
Cc1cc(C(=O)NC(C)c2ccc(F)cc2F)c2cnn(C(C)C)c2n1 (stereo not drawn)	.	.	.	.	.	-17	.	.
COCCCn1c(SCC(=O)NC2CCCCC2)nnc1-c1ccncc1	2	-4	?	-4	1	-3	.	.
N#Cc1ccccc1OCC(=O)OCCCOC(=O)COc1ccccc1C#N	62*	-19	-4	-1	15	-10	1%	-2%
COc1ccc(NC(=O)CSc2nnc(-n3nc(C)cc3C)n2N)cc1Cl	.	.	.	.	.	-6	.	.
COc1cc(C2C3CCCCC3(O)CCN2Cc2ccc(Cl)cc2)ccc1O (stereo not drawn)	.	.	.	.	.	2	.	.
O=C(c1ccco1)N1CCN(C/C=C/c2ccccc2)CC1	89*	-28	?	41*	1	-12	?	?
O=C1C(C2=CCCCC2)CCCC1C1=CCCCC1 (stereo not drawn)	.	.	.	.	.	10	.	.
Cc1cccc(NC(=O)C2CCN(S(=O)(=O)c3c(C)noc3C)CC2)c1	0	-6	-6	0	7	-4	.	.
COc1ccc(/C=C/CN2CCC(Oc3ccc(C(=O)N4CCCCC4)cc3)CC2)cc1	.	.	-27	-6	.	-12	.	.
COc1ccc(CN2CCN(C(=O)CC(C)C)CC2)cc1	38*	-4	-8	-2	23	-10	-2%	3%
CCCCCCn1c(=O)c(Cc2ccccc2)c(O)c2ccccc21	0	4	-5	-7	-5	-4	.	.
COc1ccc(-c2noc(N3CCC(C(=O)NCc4ccc(Cl)cc4)CC3)n2)cc1	0	3	-6	-3	-19	-2	.	.
c1ccc(CCNCC2COc3ccccc3O2)cc1 (stereo not drawn)	32*	-22	-13	4	24	-5	2%	3%
CCOC(=O)C1(CC2CC2)CCN(Cc2cnc(N(C)C)s2)CC1	75*	-33	-3	2	68*	-1	-5%	9%
Cc1cc2c(c(=O)o1)C(c1ccco1)C(C#N)=C(N)O2 (stereo not drawn)	.	.	.	.	.	4	.	.
CN1CCN(C(=O)C2CCN(c3ncnc4c3nc3n4CCCCC3)CC2)CC1	0	7	-8	-1	-2	0	.	.
COc1ccccc1C(=O)NC(CCSC)C(=O)OCC(=O)N1CCCC1=O (stereo not drawn)	-1	-8	-5	-2	-21	-6	-3%	-1%
Clc1ccc(-c2nn3c(CN4CCOCC4)nnc3s2)cc1	.	.	.	.	.	-2	.	.
COC(=O)c1c(NC(C)=O)sc2c1CCN(Cc1ccccc1)C2	38*	-21	-9	0	-24	2	7%	12%
N=C1C(c2nc3ccccc3c(=O)[nH]2)=C(O)CN1CCO	-1	-5	-2	-4	6	-6	.	.
SMILES	D2 ag-1	D2 PAM-1	D2 PAM-2	D2 ag-2	D2 antagonist	LDHA block	D3 arrestin ag	D2 ag-3
C/C(=N/NC(N)=S)c1ccc(Cl)cc1Cl	.	.	.	.	.	2	.	.
O=C(NC1CCc2ccccc21)c1cc(COc2ccc(F)cc2F)on1 (stereo not drawn)	2	20	-2	-3	3	-5	.	.
O=C(O)c1cc(-c2ccco2)nc2cc(Br)ccc12	.	.	.	.	.	10	.	.
Cc1ccc(C(NC(=O)C2CCCCC2)c2ccccc2)cc1 (stereo not drawn)	.	.	.	.	.	5	.	.
O=C(CN1CCN(c2ccccc2)CC1)N1CCc2ccccc21	1	-25	-24	1	-12	-7	.	.
CC(CCc1ccccc1)NCc1ccncc1 (stereo not drawn)	68*	-23	0	?	64*	1	?	?
Cc1ccc2c(c1)N(C(C)C(=O)NCc1ccc3c(c1)OCO3)C(=O)CO2 (stereo not drawn)	0	-7	-3	5	16	2	-1%	-1%
Cc1nn(-c2ccc(C(=O)N3CCN(S(=O)(=O)c4ccccc4C(F)(F)F)CC3)cc2)c(C)c1Cl	74*	-35	3	?	56*	-7	0.79µM*	32µM*
CCOC(=O)N1CCN(Cc2c(NC(=O)c3ccco3)sc(C)c2C)CC1	0	.	-4	4	7	-4	.	.
O=C(O)C1C2C=CC(C2)C1C(=O)NCCc1ccccc1 (stereo not drawn)	53*	-12	15	8	23	-1	0%	0%
CC(=O)c1ccc(OCC(O)CN2CCN(Cc3ccccc3)CC2)cc1 (stereo not drawn)	9	-3	-3	-7	17	-1	-21%	4%
CCCC(C)c1nnc(NC(=O)CCS(=O)(=O)Cc2ccccc2)s1 (stereo not drawn)	0	-9	-7	-8	-15	-6	.	.
O=c1[nH]c(CN2CCCCCCC2)nc2c(Br)cc(Br)cc12	.	.	.	.	.	-19	.	.
CCc1ccc(NC(=O)c2ccc3ncsc3c2)cc1	0	-12	.	.	-7	.	.	.
CC(C)n1c(SCc2nc3ccccc3c(=O)[nH]2)nnc1-c1ccco1	.	.	.	.	.	10	.	.
